Screening data as filed in PubChem.
HTR5A ag ctr = HTR5A agonism, opioid heterodimer counter-screen; P47898; HTR5A agonist assay, luminescence, cell-based; activation, % at 9.3 µM; 340,000 tested, 0.61% active; AID 504692; in the data active = activation mostly above about 9.5%, no sharp cut-off; inactive = mostly below about 7.6%;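 also: 0% = cells with vehicle only and 100% = reference agonist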
HTR5A inv ag = HTR5A inverse agonism, opioid heterodimer counter-screen. P47898. HTR5A cell line, luminescence. inhibition, % at 9.3 µM. 340,000 tested, 0.083% active; in the data active = inhibition mostly above about 23%, no sharp cut-off; inactive = mostly below about 18%;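 also: 0% = cells with DMSO and 100% = no-cell wells with DMSO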
sPLA2-III inh = Blocks human group III sPLA2 activity | inhibition, % at 12.2 µM | Q9NZ20 | QFRET BODIPY PC-A2 liposome hydrolysis, fluorescence | 370,000 tested, 0.56% active;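 active = inhibition above mean plus 3 SD of compounds lying within the high and low control bounds, cut at about 19% in these data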;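 also: 0% = median of test compound wells and 100% = no enzyme DMSO wells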
MOR-DOR inv ag = inverse agonist of human OPRM1-OPRD1 heterodimerization; cell-based MOR-DOR heterodimer luminescence, inverse agonism; 340,000 tested, 0.21% active; inhibition, % at 9.3 µM; P35372+P41143; in the data active = inhibition above about 22%, passing the limit was not always enough;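 also: 0% = cells with DMSO and 100% = wells without cells with DMSO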
m5-HT2A agonist = mouse HTR2A agonism via beta-arrestin recruitment | CHO-K1 mHTR2A beta-arrestin complementation, luminescence; percent of 30 µM serotonin response | P35363 | activation, % at 7.6 µM | AID 624169 | 360,000 tested, 0.66% active;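 active = activation above a run cutoff, the mean activation of all tested compounds plus 3 SD, cut at about 14% in these data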;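 also: 0% = plate median of compound wells and 100% = 30 µM serotonin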
Target sequence (P35363 whole entry, looked up): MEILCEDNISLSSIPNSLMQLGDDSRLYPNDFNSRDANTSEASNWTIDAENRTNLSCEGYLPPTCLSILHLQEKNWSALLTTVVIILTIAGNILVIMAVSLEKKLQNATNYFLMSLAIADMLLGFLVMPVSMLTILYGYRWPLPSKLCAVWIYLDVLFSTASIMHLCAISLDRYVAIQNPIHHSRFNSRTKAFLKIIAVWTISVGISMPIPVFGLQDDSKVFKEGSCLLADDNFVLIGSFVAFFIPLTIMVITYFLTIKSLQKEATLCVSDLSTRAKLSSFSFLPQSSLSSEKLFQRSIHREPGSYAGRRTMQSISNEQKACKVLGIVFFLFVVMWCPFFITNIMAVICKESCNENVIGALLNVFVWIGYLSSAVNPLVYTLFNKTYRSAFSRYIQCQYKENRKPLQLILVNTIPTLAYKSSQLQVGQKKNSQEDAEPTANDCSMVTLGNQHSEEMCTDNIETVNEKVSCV
MOR-DOR ag = OPRM1-OPRD1 heterodimerization agonism; activation, % at 9.3 µM; 340,000 tested, 0.3% active; P35372+P41143; AID 504326; cells, luminescence;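 also: 0% = vehicle-treated cells and 100% = reference agonist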
MOR-DOR ag conf = confirmation of human OPRM1-OPRD1 heterodimerization agonists. shares compounds with MOR-DOR ag. cells, MOR-DOR heterodimerization, luminescence complementation. activation, % at 9.3 µM. 830 tested, 45% active. AID 504904;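 also: 0% = vehicle-treated cells and 100% = reference agonist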
HTR5A ag ctr2 = HTR5A agonism, opioid heterodimer counter-screen | shares compounds with MOR-DOR ag | HTR5A agonist counterscreen, cell luminescence | activation, % at 9.3 µM | 830 tested, 8% active | AID 504905; in the data active = activation above about 17%;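 also: 0% = vehicle-treated cells and 100% = reference agonist response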
* marks the source's active call; other numbers are inactive results. This is a sample that favours compounds with a hit; in the whole collection about 2.2% have one here. Rule as the data show it, unless noted: active = activation above about 18%; inactive = the rest.

What do the screens show for `CCCOc1ccc(C(=O)Nc2ccc(N3CCN(C(=O)c4ccco4)CC3)cc2)cc1`?
HTR5A ag ctr: 0; HTR5A inv ag: 3; sPLA2-III inh: -3; MOR-DOR inv ag: -119; m5-HT2A agonist: 1; MOR-DOR ag: 23*; MOR-DOR ag conf: 1; HTR5A ag ctr2: -6

What do the screens show for `CN(C)C(CNC(=O)C1CC(=O)N(Cc2ccccc2)C1)c1ccccc1` (stereo unspecified)?
HTR5A ag ctr: -5; HTR5A inv ag: 5; sPLA2-III inh: -1; MOR-DOR inv ag: -250; m5-HT2A agonist: 2; MOR-DOR ag: 46*; MOR-DOR ag conf: 59*; HTR5A ag ctr2: 3

How did N#C/C(=C(/O)C(Cl)(Cl)Cl)c1nc2ccccc2[nH]1 do in these assays?
HTR5A ag ctr: 0; HTR5A inv ag: 1; sPLA2-III inh: -5; MOR-DOR inv ag: -108; m5-HT2A agonist: 3; MOR-DOR ag: 21*; MOR-DOR ag conf: 10; HTR5A ag ctr2: 6

What do the screens show for `O=C(O)c1cccc(NC2=C(Cl)C(=O)c3ccccc3C2=O)c1`?
HTR5A ag ctr: -1; HTR5A inv ag: 3; sPLA2-III inh: 6; MOR-DOR inv ag: -143; m5-HT2A agonist: -3; MOR-DOR ag: 22*; MOR-DOR ag conf: 8; HTR5A ag ctr2: 3

How did CC[C@@H](C)[C@@H]1CN([C@@H](CN2CCC[C@H]2CN2C(N)=NC[C@H]2C(C)C)C(C)C)C(=N)N1CCc1ccc(Cl)c(Cl)c1 do in these assays?
HTR5A ag ctr: -1; HTR5A inv ag: 4; MOR-DOR inv ag: inactive; m5-HT2A agonist: 2; MOR-DOR ag: 205*; MOR-DOR ag conf: 72*; HTR5A ag ctr2: 0

What do the screens show for `COc1ccc(/C=N/NC(=O)COc2ccc(Cl)cc2Cl)cc1Cn1nc(C)cc1C`?
HTR5A ag ctr: 11; HTR5A inv ag: 7; sPLA2-III inh: -1; MOR-DOR inv ag: -194; m5-HT2A agonist: 7; MOR-DOR ag: 28*; MOR-DOR ag conf: 1; HTR5A ag ctr2: 5

How did Cc1ccc(OCC(O)CN2CCN(c3ccccc3)CC2)cc1 (stereo unspecified) do in these assays?
HTR5A ag ctr: 3; HTR5A inv ag: -21; sPLA2-III inh: 0; MOR-DOR inv ag: -4; m5-HT2A agonist: 1; MOR-DOR ag: 1

How did CCc1cc2ccc(OC)cc2nc1SCC(=O)Nc1cc(C)on1 do in these assays?
HTR5A ag ctr: 1; HTR5A inv ag: -23; sPLA2-III inh: 0; MOR-DOR inv ag: -99; m5-HT2A agonist: 2; MOR-DOR ag: 22*; MOR-DOR ag conf: 12; HTR5A ag ctr2: 20*

Results for CC(C)[C@H](NC(=O)c1c(F)cccc1F)C(=O)Nc1cccc(Br)c1 ?
HTR5A ag ctr: 8; HTR5A inv ag: -32; sPLA2-III inh: -4; MOR-DOR inv ag: -126; m5-HT2A agonist: 3; MOR-DOR ag: 22*; MOR-DOR ag conf: 12; HTR5A ag ctr2: 0

How did CCCCCCCCN1C(=O)[C@@H](CC(=O)N2CCCC2)C[C@@]2(C(=O)OC)C1=C[C@H](C(C)C)O[C@@H]2C1CC1 do in these assays?
sPLA2-III inh: -3

What do the screens show for `Cc1ccccc1NC(=O)[C@H]1CC(=O)O[C@@H]1c1ccccc1`?
sPLA2-III inh: 4

Results for Cc1cc(N2CCN(CC(C)(C)O)C[C@H]2C)ccc1N1CCN(Cc2ccccc2)[C@@H](C)C1 ?
sPLA2-III inh: 10

What do the screens show for `CSc1ccc(-c2csc(N3CCC(C(N)=O)CC3)n2)cc1`?
sPLA2-III inh: 2

What do the screens show for `C=CCN1N=C(c2ccc(NC(=O)c3ccccc3)cc2)CSC1=O`?
HTR5A ag ctr: 3; HTR5A inv ag: 19; sPLA2-III inh: 5; MOR-DOR inv ag: -285; m5-HT2A agonist: 0; MOR-DOR ag: 55*; MOR-DOR ag conf: 1; HTR5A ag ctr2: -4

How did N#CCC(=O)N/N=C/c1cn(Cc2ccc(Cl)cc2Cl)c2ccccc12 do in these assays?
HTR5A ag ctr: 5; HTR5A inv ag: -6; sPLA2-III inh: -1; MOR-DOR inv ag: -103; m5-HT2A agonist: -2; MOR-DOR ag: 20*; MOR-DOR ag conf: 2; HTR5A ag ctr2: 9

What do the screens show for `CC(C)c1ccccc1NC(=O)c1cccc(NC(=O)c2ccccc2)c1`?
HTR5A ag ctr: -1; HTR5A inv ag: 8; sPLA2-III inh: -5; MOR-DOR inv ag: -293; m5-HT2A agonist: -3; MOR-DOR ag: 48*; MOR-DOR ag conf: 8; HTR5A ag ctr2: 4

What do the screens show for `O=C(/C=C(\Nc1cc(Cl)c(Cl)c(Cl)c1)c1ccccc1)c1ccccc1`?
sPLA2-III inh: 5

What do the screens show for `Cc1ccc(-c2cc(-c3nnc(SCC(=O)Nc4ccccc4-c4ccccc4)n3N)[nH]n2)cc1`?
sPLA2-III inh: -30

How did CCOC(=O)C1(CCc2ccccc2)CCN(Cc2ccc(OC)cc2)CC1 do in these assays?
HTR5A ag ctr: -1; HTR5A inv ag: 3; sPLA2-III inh: -3; MOR-DOR inv ag: inactive; m5-HT2A agonist: -3; MOR-DOR ag: 129*; MOR-DOR ag conf: 7; HTR5A ag ctr2: 8

Results for FC(F)(F)c1ccc(C2[C@H]3CN(Cc4cccnc4)[C@H](c4ccccc4)C34CC2(c2cccnc2)C4)cc1 (stereo partly specified) ?
HTR5A ag ctr: -1; HTR5A inv ag: -5; sPLA2-III inh: 6; MOR-DOR inv ag: -273; m5-HT2A agonist: -5; MOR-DOR ag: 49*; MOR-DOR ag conf: 68*; HTR5A ag ctr2: -4

How did Cc1ccnc(NS(=O)(=O)c2ccc(Oc3ccccc3)cc2)c1 do in these assays?
HTR5A ag ctr: 7; HTR5A inv ag: 0; sPLA2-III inh: -11; MOR-DOR inv ag: 9; m5-HT2A agonist: 0; MOR-DOR ag: -2

How did N/C(=N\OC(=O)CCc1ccccc1)c1ccc(Br)cc1 do in these assays?
HTR5A ag ctr: 14; HTR5A inv ag: 7; sPLA2-III inh: 6; MOR-DOR inv ag: -5; m5-HT2A agonist: -1; MOR-DOR ag: 1

How did O=C(N/N=C/c1ccccc1)c1n[nH]c2c1CCCC2 do in these assays?
HTR5A ag ctr: 5; HTR5A inv ag: -13; sPLA2-III inh: 6; MOR-DOR inv ag: 13; m5-HT2A agonist: -1; MOR-DOR ag: -2

Results for COc1ccccc1C(=O)NC(=S)Nc1ccccc1N1CCCC1 ?
HTR5A ag ctr: 0; HTR5A inv ag: 0; sPLA2-III inh: 6; MOR-DOR inv ag: -3; m5-HT2A agonist: -3; MOR-DOR ag: 1
